Assay results as given in the supplement of paper PMC3334620.
In all, about 33,000 sequences were measured (“E-score (-0.5 to 0.5)”: median about -0.012, highest 2% from about 0.27 on). The sample holds the highest values, similar sequences and a random draw of the others, so the mix is not that of the screen.

Each sequence was assayed against T1, Vhr1 (UniProt P40522) (assay: PBM E-score (8-mer binding enrichment) (E-score (-0.5 to 0.5)); higher = stronger / more preferred TF binding). Details: protein concentration: 200 nM; construct: GST-full length.
T1 sequence: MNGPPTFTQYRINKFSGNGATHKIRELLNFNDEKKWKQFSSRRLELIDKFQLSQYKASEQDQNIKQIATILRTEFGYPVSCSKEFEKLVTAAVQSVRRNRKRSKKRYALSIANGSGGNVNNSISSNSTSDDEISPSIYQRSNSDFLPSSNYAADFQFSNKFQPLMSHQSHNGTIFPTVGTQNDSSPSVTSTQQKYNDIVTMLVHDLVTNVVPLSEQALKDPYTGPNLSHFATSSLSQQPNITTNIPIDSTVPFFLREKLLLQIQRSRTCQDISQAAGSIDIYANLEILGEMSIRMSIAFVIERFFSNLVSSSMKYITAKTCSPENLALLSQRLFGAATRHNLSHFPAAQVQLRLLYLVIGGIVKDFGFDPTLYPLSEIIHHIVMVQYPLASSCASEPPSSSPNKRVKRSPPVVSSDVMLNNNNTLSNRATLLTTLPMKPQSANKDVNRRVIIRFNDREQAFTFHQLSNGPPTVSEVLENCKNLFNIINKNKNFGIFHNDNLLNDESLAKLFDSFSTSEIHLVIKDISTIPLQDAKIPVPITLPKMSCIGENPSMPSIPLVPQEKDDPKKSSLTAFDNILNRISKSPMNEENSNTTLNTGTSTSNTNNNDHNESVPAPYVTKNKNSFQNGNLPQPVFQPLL
Method in brief: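 Yeast transcription factors carrying a GST tag, as full-length proteins or DNA-binding domains, were produced by PURExpress in vitro transcription/translation. About 100-200 nM protein was applied to universal all-10-mer Agilent arrays, double-stranded by primer extension on fresh or once-stripped slides. Bound protein was detected with fluorescent anti-GST, and scans were normalised with masliner. The Universal PBM Analysis Suite gave each ungapped eight-base word, pooled with its reverse complement, an E-score, a modified Wilcoxon-Mann-Whitney statistic.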

Sequence	PBM E-score
GTTGAGTA	0.147
ACTTGCTC	-0.057
AAGTCGCC	-0.0133
TATCACCA	0.0885
CCGCGCGC	0.258
ATGTAGTA	0.0473
ACCCATGA	0.287
ACTAAAAT	-0.0643
CAAAGTTC	-0.0789
AGATCACC	-0.0605
GCTGAGCC	0.28
AGCGACTA	0.211
TATAAGCA	0.00418
CATGATGA	0.254
AGGTGGAA	0.0199
CAGATGTC	0.105
ATTGAGAC	0.18
ATGGGTCA	0.263
ATGGTTCC	0.318
AAGCTTTA	-0.237
GATGATCC	0.0747
AACCAGGA	-0.00068

Sequence	PBM E-score
CACTCGTA	-0.0431
GGGCTGGA	-0.0152
ACCTGCCC	0.0405
TATAGTAA	0.15
CCGTGCCG	-0.00022
CTTACTCC	0.0868
CAATCATC	0.284
AAAGTTCG	-0.228
AAAATCAT	0.151
ATCATATG	0.174
AGCCGTCA	-0.0405
AGTCGCTA	0.174
AGACTCCC	-0.00382
TAGGAGCA	-0.0685
CACGCGTC	0.275
CCCGGACG	-0.133
CGTCGGCC	-0.143
CATCACAA	0.0244
CGTCAGCA	-0.11
GTAGCGAA	-0.027
TATATACA	0.162
CACAACGC	0.134

Sequence	PBM E-score
AATCAAGT	0.174
AATCATCA	0.374
ATCATGCC	0.0697
CGGCCAAC	0.0556
CTCACTGA	0.14
GTCACAGA	0.157
CGTAATGA	0.0462
GGTGGGAA	0.04
GACTACCC	0.254
ATTAGTTA	0.143
AGAGTTTG	0.0245
GAAACTTA	-0.0802
GCGCTGGA	0.168
CGCTGTTA	-0.0856
ACTCGCGA	0.227
TCATATGA	0.381
ACAATCGT	0.0768
CGACAGAG	0.0418
ATCACTGC	0.289
AACAGACA	0.285
CTCAGTCC	-0.0479
AAGAATAC	0.0498

Sequence	PBM E-score
CCCCGCCC	0.258
ACAGTATG	0.277
CGGGAGTC	0.386
GTGATTGA	0.329
AAGGAGTC	0.203
ACACATAC	0.29
TAGTCAAA	0.117
ACATCATC	0.166
ACACTGCA	0.0651
CATACTGA	0.123
GGCCAAAC	-0.155
GCTGACAA	-0.0645
GCCATGCC	0.00234
TAAGCCGA	-0.13
TGGATCCA	-0.0454
GGGCTTAC	-0.00595
CATGAGAC	0.274
AGTGACGA	0.139
CCGAGTAG	0.1
CCGTCATA	0.139
